Bioassay records (PubChem)
IL-1B inflam inh – blocks inflammasome-driven IL-1 beta release | 4.7% of 360,000 active | activity change, % at 57.5 µM | THP-1 LPS/ATP IL-1B secretion, AlphaLISA, 16 h; active compounds read low; in the data active = activity change below about -50%; inconclusive = mostly about -30% to -49%
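THP-1 cells pretreated 1 hr with compounds (up to 57.5 uM final), then stimulated with LPS (250 ng/mL final) plus ATP (1.25 mM final); secreted IL-1B measured by AlphaLISA after 16 hr, decreased signal indicating inhibition.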
DT40 TDP1 CPT – DT40-hTDP1 cell growth loss with CPT. chicken DT40 Tdp1-/-;hTDP1 cells + 20 nM CPT, ATP luminescence, 48 h. Potency, µM (doses to about 46.2 µM), for the others: top-dose activity change, negative = growth inhibition, hits mostly inhibitors. 12% of 420,000 active; also: potency is read from the fitted curve at half-maximal effect; nearly all actives have a fitted effect of over 55% in size
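Cell growth measured by CellTiter-Glo luminescence after a minimum 48 h, 37 C compound exposure with 20 nM CPT in Tdp1-knockout DT40 cells stably expressing hTDP1, seeded 400/well; qHTS titration format.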
TDP1 cell noCPT – qHTS for Inhibitors of human tyrosyl-DNA phosphodiesterase 1 (TDP1): qHTS in cells in absence of CPT | DT40 Tdp1-/- hTDP1 cells, no CPT, ATP luminescence, 48 h | 15% of 420,000 active | Potency, µM (highest dose often 46.2 µM), inactives show at the highest dose activity change, negative = growth inhibition, hits mostly inhibitors | AID 686978, 2013; also: potency is read from the fitted curve at half-maximal effect; nearly all actives have a fitted effect of over 55% in size
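Seeded 400 DT40-hTDP1 cells/well (vehicle DMSO, no 20 nM CPT); pinned compounds; ≥48 hr at 37 °C; CellTiter-Glo luminescence as viability measure.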
HT1080-NT tox – kills 2HG-producing HT-1080-NT fibrosarcoma cells; HT-1080-NT fibrosarcoma viability, CellTiter-Glo ATP luminescence, 48 h; Potency, µM (doses to about 46.1 µM), for inactives: at the top dose activity, negative = less viability, actives largely listed as cytotoxic; 1.6% of 360,000 active; AID 686970;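 also: NT is the 2HG producing partner of a matched IDH1 knockdown line; potency is read from the fitted curve at half-maximal effect; 0% = DMSO-treated cells and -100% = media-only wells without cells; nearly all actives have a fitted effect of over 55% in size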
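Compounds were tested in concentration-response format on HT-1080-NT cells for 48 hours at 37 degrees C. Cell viability came from CellTiter-Glo luminescence; curves were classified by r2, response magnitude and activity.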
HT1080 IDH1KD tx – toxicity to HT-1080 IDH1 knockdown cells (counter line). HT-1080 IDH1 knockdown viability, ATP luminescence, 48 h. Potency, µM (titrated, usually from 46.1 µM), for the others: at the highest dose activity, negative = toxicity, actives largely listed as cytotoxic. 2% of 360,000 active. AID 686971;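 also: potency is read from the fitted curve at half-maximal effect; 0% = DMSO wells and -100% = cell-free medium wells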
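Viability of IDH1-knockdown HT-1080 fibrosarcoma cells was assessed by CellTiter-Glo after 48 h at 37 °C with titrated compound; concentration-effect curves were classified by fit quality and response size.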
uPA surface inh – cell surface uPA generation inhibition | 0.31% of 330,000 active | Potency, µM (top dose mostly 38.3 µM), for the others: at the top dose activity change, negative = inhibition, usual class: inhibitors | cell surface uPA generation assay, qHTS; active = well fitted inhibition curve with a large enough effect; inconclusive = small, poorly fitted or top-dose-only effect; inactive = no such curve, though single readings can be large or run the other way; tested in mouse RAW 264.7 cells; also: potency is read from the fitted curve at half-maximal effect; nearly all actives have a fitted effect of over 55% in size
* = called active by the depositor; ? = inconclusive; nt = no result shown. A selection: hits, their analogues and other compounds. The true share with any hit is near 19%. Unless noted, calls follow the shape of the dose curve; as a rule, active = well fitted curve in the direction sought with a large enough effect; inconclusive = small, poorly fitted or top-dose-only effect, or another doubt; inactive = no such curve, though single readings can be large; an effect the other way counts as inactive or inconclusive. Unless noted, % is scaled to controls: 0 for no effect and ±100 for the full control effect.

SMILES	IL-1B inflam inh	DT40 TDP1 CPT	TDP1 cell noCPT	HT1080-NT tox	HT1080 IDH1KD tx	uPA surface inh
CCn1c(NCc2ccco2)nc2ccccc21	-17	4%	2%	2%	17%	-2%
COc1ccccc1C1CC(c2cccc(NS(C)(=O)=O)c2)=NN1S(=O)(=O)c1ccccc1 (stereo not given)	-3	-5%	-1%	1%	-7%	19%
CCC1CN(C(=O)N2CCC(C(=O)NCCc3ccccc3C)CC2)c2ccccc2O1 (stereo not given)	nt	?	21µM*	nt	nt	nt
Cc1ccc(/C=N/NC(=O)c2cccs2)cc1[N+](=O)[O-]	-2	12µM*	16µM*	16%	16%	-21%
CC(=O)c1ccc(-c2c(C)cc3oc(=O)cc(-c4ccccc4)c3c2C)cc1	17	18µM*	23µM*	-3%	-6%	-17%
CN1CCN(c2ncc3ncc(=O)n(C4CC4)c3n2)CC1	nt	-10%	-10%	nt	nt	nt
c1ccc(CN2CCN(CCOCCOc3cccc4ccccc34)CC2)cc1	-81*	-9%	?	16µM*	?	14%
C/C(Cl)=C\Cn1c(N2CCCC2)nc2c1c(=O)n(C)c(=O)n2C	61	-12%	?	2%	-5%	8%
O=C(NCc1cccnc1)c1cc(C2CCCCN2C(=O)OCCF)on1 (stereo not given)	0	6%	-10%	?	19%	nt
COc1ccc(CNCCC2(Cc3ccccc3)CC(C)N(C)CC2C)cc1OC (stereo not given)	-61*	?	15µM*	-26%	?	-5%
CN(C)CCNc1nc2sc3c(c2c(=O)n1-c1ccc(F)cc1)CCCCC3	-54*	21µM*	?	23µM*	?	-3%
COc1cc(SC)ccc1C(=O)Nc1ncc(C)s1	-8	?	?	-4%	-3%	3.5µM*
COc1cc(NC(=O)c2cc(-c3ccco3)on2)cc(OC)c1OC	-4	?	?	-7%	1%	-2%
CCOC(=O)C1(CCCc2ccccc2)CCN(C(=O)COC)CC1	8	?	-5%	?	25%	1%
CC1(C(=O)NS(=O)(=O)c2ccc(Br)cc2)CCN1C(=O)C1(c2ccccc2)CC1 (stereo not given)	-15	-13%	-14%	7%	4%	nt
COc1ccc(-c2csc(NC(=O)C3CSC4(C)CCC(=O)N34)n2)c(OC)c1 (stereo not given)	-71*	?	23µM*	-6%	-18%	-4%
O=C(CNC(=O)c1ccc(Cl)cc1Cl)Nc1ccc(F)cc1	-10	1%	-5%	2%	13%	3%
O=C(c1ccc2c(c1)N(Cc1ccccc1)C(=O)c1ccccc1S2(=O)=O)N1CCN(c2ccccn2)CC1	nt	?	21µM*	nt	nt	nt
C#CC[N+](C)(C)CC#Cc1ccc(C)cc1	?	-13%	-6%	?	?	?
C=CCn1c(=O)c2ccccc2n2c(SCC(=O)Nc3sc(C)c(CC)c3C(=O)OCC)nnc12	-28	?	16µM*	11%	-1%	2%
NC1=NC2CS(=O)(=O)CC2S1 (stereo not given)	-6	-27%	-23%	-1%	0%	1%
Cc1cc(C)c(S(=O)(=O)NCC2CCC(C(=O)NCCc3ccccc3)CC2)c(C)c1 (stereo not given)	nt	15µM*	15µM*	nt	nt	nt
CC1C(=O)N(Cc2cn(CC3CCCCC3)nn2)CCS(=O)(=O)N1Cc1ccc(-c2ccncc2)cc1 (stereo not given)	?	-30%	-1%	-5%	3%	nt
Fc1cccc(Cl)c1-c1nnc2ccc3ccccc3n12	-17	26µM*	10µM*	-2%	0%	-21%
COc1ccccc1C(=O)c1c(N)c(-c2nc(-c3ccccc3)cs2)c2ccccn12	nt	18µM*	21µM*	nt	nt	nt
COc1cc(NC(=O)c2cc3cc4ccc(OC)c(Cl)c4nc3s2)cc(OC)c1	nt	-27%	-21%	nt	nt	nt
